Most compounds without a hit are left out; they make up all but 9.2% or so of the library.
NPC1 promoter act: activates the NPC1 promoter; Huh7 NPC1 promoter luciferase reporter, 24 h; actives 2.4% (n = 320,000); Potency, µM (top dose mostly 9.22 µM), usual class: activators; note: nearly all actives have a fitted effect of over 60% in size
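Luminescence read-out of NPC1 promoter-driven luciferase in stably transfected Huh7 cells; compounds delivered in DMSO and left 24 h at 37C, 5% CO2, qHTS titration format.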
Rab9 promoter act: activators of Rab9 promoter; Huh7 Rab9 promoter-luciferase reporter, luminescence, 24 h; Potency, µM (series often up to 9.22 µM), hits mostly activators; actives 2.8% (n = 320,000); AID 485297; note: nearly all actives have a fitted effect of over 60% in size
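Measured in stably transfected Huh7 cells bearing a Rab9 promoter–luciferase construct: 24 h compound treatment at 37 °C, followed by luminescence detection.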
ELG1 genotox: induces genotoxicity in HEK293T cells with luciferase-tagged ELG1 | HEK293T ELG1-luciferase reporter, luminescence, 16 h | Potency, µM (series often up to 46 µM), hits mostly activators | actives 1.3% (n = 330,000) | AID 504466; note: nearly all actives have a fitted effect of over 60% in size
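Luminescence read-out: rising ELG1-luciferase signal, reflecting elevated ELG1 protein under genetic stress, flags genotoxic compounds. Cells were treated for 16 hr at 37 °C before ONE-Glo detection.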
FLuc counter: counter-screen for miR-21 project: firefly luciferase inhibitors or activators | P08659 | purified FLuc, Km substrates, luminescence inhibition | Potency, µM (titrated, usually from 57.5 µM), usual class: inhibitors | actives 6.9% (n = 360,000); note: nearly all actives have a fitted effect of over 55% in size
Target sequence (P08659 whole entry, looked up): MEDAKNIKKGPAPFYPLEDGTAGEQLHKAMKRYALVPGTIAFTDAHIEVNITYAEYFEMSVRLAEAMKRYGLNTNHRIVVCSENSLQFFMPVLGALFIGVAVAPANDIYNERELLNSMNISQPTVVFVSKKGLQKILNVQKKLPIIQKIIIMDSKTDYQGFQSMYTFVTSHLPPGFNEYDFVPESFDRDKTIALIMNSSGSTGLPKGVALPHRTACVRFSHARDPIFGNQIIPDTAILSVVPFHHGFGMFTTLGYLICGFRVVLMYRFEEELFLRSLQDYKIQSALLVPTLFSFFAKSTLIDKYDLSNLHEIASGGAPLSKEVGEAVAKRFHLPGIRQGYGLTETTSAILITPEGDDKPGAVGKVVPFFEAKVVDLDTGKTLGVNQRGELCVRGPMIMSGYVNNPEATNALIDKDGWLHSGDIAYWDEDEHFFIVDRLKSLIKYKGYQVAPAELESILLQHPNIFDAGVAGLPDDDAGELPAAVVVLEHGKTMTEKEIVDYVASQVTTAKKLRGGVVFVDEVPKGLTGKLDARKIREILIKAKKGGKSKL
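Purified P. pyralis luciferase (10nM final) with 10uM D-luciferin and 10uM ATP (Km levels) in 50mM Tris acetate pH 7.5, 10mM Mg acetate, 0.01% Tween-20, 0.05% BSA; qHTS 6-point titration, ~60 µM downward; luminescence read.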
SMN2 splice up: enhancers of SMN2 splice variant expression. HEK293 SMN2-luciferase splicing reporter, luminescence, 30-36 h. Potency, µM (highest dose often 46.1 µM), hits mostly activators. actives 2.8% (n = 210,000). AID 1458; note: nearly all actives have a fitted effect of over 55% in size
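HEK293 cells carry an SMN2 minigene-luciferase reporter in which exon 7 inclusion puts luciferase in frame. Cells were seeded at 2000 cells/well, attached for 10-12 hours, then exposed to compounds for 30-36 hours at 37C before ONE-Glo luminescence.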
ELG1 repair inh: inhibitors of ELG1-dependent DNA repair in HEK293T cells; HEK293T ELG1-luciferase reporter, luminescence, 16 h; DNA damage induced by 5-fluorouridine; Potency, µM (series often up to 46.1 µM), actives largely listed as inhibitors; actives 2.3% (n = 330,000); note: nearly all actives have a fitted effect of over 55% in size
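Reporter activity after DNA damage by 5-fluorouridine is monitored. Compound-treated cells incubate 16 hr at 37 °C, then ONE-Glo is added for 30 min before luminescence reading.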
ELG1 FLuc counter: luciferase inhibition in cell-free luciferin readout for ELG1 hits; cell-free firefly luciferase luminescence counter-screen, ViewLux; Potency, µM (doses to about 46.1 µM), most hits filed as inhibitors; AID 624247; actives 3% (n = 350); shares compounds with ELG1 repair inh
ELG1 Luc conf: human ELG1 repair inhibition, luciferase-tagged ELG1 confirmation | Potency, µM (titrated, usually from 46.1 µM), hits mostly inhibitors | AID 624248 | HEK293T ELG1-luciferase levels, luminescence; cells co-treated with 5-fluorouridine | shares compounds with ELG1 repair inh | actives 68% (n = 670); note: nearly all actives have a fitted effect of over 55% in size
ELG1-Luc MMS: inhibits ELG1-dependent repair under MMS stimulation in HEK293T cells; Potency, µM (titrated, usually from 46.1 µM), most hits filed as inhibitors; shares compounds with ELG1 repair inh; AID 624249; actives 53% (n = 670); HEK293T luciferase-tagged ELG1 level, MMS stimulated; note: nearly all actives have a fitted effect of over 60% in size
ELG1 5FU viab: confirmation of ELG1 repair inhibitors: viability with 5FU; shares compounds with ELG1 repair inh; cell viability with 5-FU, ELG1-dependent repair; Potency, µM (doses to about 46.1 µM), usual class: cytotoxic; 670 tested, under 10 active;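 note: ELG1-luc HEK293T cells cotreated with 5-fluorouridine at 10 µM final; viability measured 16 h after compound addition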
ELG1 MMS cell: confirmation of ELG1 repair inhibitors: viability with MMS. shares compounds with ELG1 repair inh. Cell viability with MMS, ELG1-dependent DNA repair. Potency, µM (top dose mostly 46.1 µM), usual class: cytotoxic. actives 33% (n = 670). AID 624251;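 note: ELG1-luc HEK293T cells co-treated with 10 µM MMS; viability read 16 h after compound addition; nearly all actives have a fitted effect of over 60% in size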
ELG1 unstim viab: unstimulated viability counter-screen for ELG1 repair hits; Potency, µM (series often up to 45.9 µM), usual class: cytotoxic; actives 8% (n = 900); cell viability counter-screen, unstimulated, luminescence; shares compounds with ELG1 repair inh;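 note: compound exposure lasted 16 hours before reading; nearly all actives have a fitted effect of over 55% in size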
FLuc biochem: firefly luciferase inhibition counter-screen | shares compounds with ELG1 repair inh | purified firefly luciferase, luminescence counter-screen | Potency, µM (top dose mostly 57.5 µM), actives largely listed as inhibitors | actives 10% (n = 350) | AID 624253
Large screens that a line does not name were inactive (follow-up assays come after a bar, where shown). Calls come from the whole dose curve; as a rule, active = well fitted curve in the direction sought with a large enough effect; inconclusive = small, poorly fitted or top-dose-only effect, or another doubt; inactive = no such curve, though single readings can be large; an effect the other way counts as inactive or inconclusive.

CCCNC(=O)C(Cc1ccccc1)NS(=O)(=O)c1ccc2c(c1)c(=O)n(C)c(=O)n2C (centres undefined)	none
CC1(C)Cc2c(C#N)c(SCc3ccccc3)nc(N3CCOCC3)c2CO1	ELG1 repair inh 2.3µM | ELG1 Luc conf 2.2µM | ELG1-Luc MMS inactive | ELG1 5FU viab inconclusive | ELG1 MMS cell inactive | ELG1 unstim viab inactive
CN1C(=O)c2ccc(NC(=O)c3ccc(N4CCCCC4)c([N+](=O)[O-])c3)cc2C1=O	ELG1 repair inh 3.7µM | ELG1 Luc conf 14µM | ELG1-Luc MMS 14µM | ELG1 5FU viab inconclusive | ELG1 MMS cell inconclusive | ELG1 unstim viab inactive
Cc1c(NC(=O)c2cc(-c3cccs3)nc3ccccc23)c(=O)n(-c2ccccc2)n1C	ELG1 repair inh 2.9µM | ELG1 FLuc counter inactive | ELG1 Luc conf 2.8µM | ELG1-Luc MMS 7.9µM | ELG1 5FU viab inactive | ELG1 MMS cell inconclusive | ELG1 unstim viab inconclusive | FLuc biochem inactive
Cc1ccc(N2C(=O)CS(=O)(=O)C23C(=O)N(C)c2ccccc23)cc1F (centres undefined)	none (no result: NPC1 promoter act, Rab9 promoter act, ELG1 genotox, SMN2 splice up, ELG1 repair inh)
Cc1ccc(C)c(NC(=O)C2CC3CCC2C3)c1 (centres undefined)	FLuc counter inconclusive, ELG1 repair inh inconclusive (no result: SMN2 splice up)
CC(C)(Oc1ccc([C@@H]2CC2(Cl)Cl)cc1)C(=O)O	none (no result: NPC1 promoter act, Rab9 promoter act, ELG1 genotox, FLuc counter, ELG1 repair inh)
Cc1cccc(C(=O)OCC(=O)N2CCCCCC2)c1O	NPC1 promoter act 3.2µM, Rab9 promoter act 3.2µM, ELG1 genotox inconclusive, ELG1 repair inh inconclusive (no result: FLuc counter, SMN2 splice up) | ELG1 unstim viab inconclusive
O=C(Nc1ccc(N2CCCC2)c(Cl)c1)c1ccc([N+](=O)[O-])cc1	ELG1 repair inh 1.8µM | ELG1 Luc conf inconclusive | ELG1-Luc MMS inactive | ELG1 5FU viab inconclusive | ELG1 MMS cell inactive | ELG1 unstim viab inactive
N#C/C(=C\c1ccc(Sc2ccc(Cl)cc2)o1)c1nc2ccccc2[nH]1	ELG1 repair inh inconclusive
O=C(OCC(=O)N1CCCCC1)c1cccs1	ELG1 genotox inconclusive, ELG1 repair inh inconclusive (no result: NPC1 promoter act, Rab9 promoter act, FLuc counter, SMN2 splice up) | ELG1 unstim viab inactive
CC(C)CCNC(=O)C(=O)Nc1c2c(nn1-c1ccc(Cl)cc1)CSC2	none (no result: NPC1 promoter act, Rab9 promoter act, ELG1 genotox, SMN2 splice up, ELG1 repair inh)
CCOc1ccc(CCNC(=O)CN2C(=O)COc3ccc(S(=O)(=O)N4CCCC4)cc32)cc1	none (no result: NPC1 promoter act, Rab9 promoter act, ELG1 genotox, ELG1 repair inh)
COc1cc(CC2COC(=O)C2(O)Cc2ccc(O)c(OC)c2)ccc1O (centres undefined)	ELG1 repair inh 1.5µM (no result: SMN2 splice up) | ELG1 Luc conf inconclusive | ELG1-Luc MMS 3.5µM | ELG1 5FU viab inactive | ELG1 MMS cell 2.8µM | ELG1 unstim viab inconclusive

Screening data from PubChem BioAssay.
